This is an account of results in PubChem BioAssay (Tox21).

Molecules are shown by their SMILES. Several values for one entry are separate records, joined by “and”; a condition that tells them apart may be missing. Equal entries are not always repeated. Inconclusive results are not listed. A number with no mark means an inactive call. Activity calls are given as the source filed them. Calls follow the shape of the dose curve; as a rule, active = well fitted cell-killing curve with a large enough effect in the repeat runs; inconclusive = weak or mixed curves, or effect the other way; inactive = flat fitted curve, though single readings scatter.

Test [1] can be described thus: cAMP Responsive Elements (CRE) small molecule antagonists, cell-based qHTS assay: qHTS cell viability counter screen (AID 2060913). Also: nearly all actives have a fitted effect of over 40% in size. As to conditions: CRE-bla HEK293T viability, CellTiter-Glo luminescence, 5 h; series mostly up to 92.4 µM. In outline:
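Cytotoxicity counter screen multiplexed with the CRE-bla antagonist read: HEK293T cells in DMEM with dialyzed FBS and 25 mM HEPES were treated 3 hrs under 0.25 uM final NKH477, then viability measured by CellTiter-Glo luminescence.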

A short description of test [2]: cAMP Responsive Elements (CRE) small molecule agonists, cell-based qHTS assay: qHTS cell viability counter screen (AID 2060914).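 Also: viability read after 3 h of compound exposure; nearly all actives have a fitted effect of over 50% in size.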 As to conditions: CRE-bla HEK293T viability, CellTiter-Glo luminescence, 5 h; series mostly up to 92.4 µM. The procedure, abridged: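 CRE-bla HEK 293T cells, plated 18 h at 37 °C, were exposed to compounds for 3 h at 37 °C/5% CO2. Viability was then measured in the same wells by CellTiter-Glo luminescence after 30 min at room temperature.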
On the technique in general: In qHTS, concentration-response curves come from the screen itself.
Potency is read from the fitted curve at half-maximal effect.

With `COc1cccc(O)c1`, the Potency result in test [1] and in test [2] was “inactive” each time.
As to `COC(=O)c1cc(Cl)ccc1OC`, the Potency result in test [1] and in test [2] was “inactive” in each case.
For `CN(C)C(=O)Oc1ccc[n+](C)c1`, the Potency result in test [1] and in test [2] was “inactive” throughout.
With `O=C(O)c1cc(Cl)cc([N+](=O)[O-])c1Cl`, the Potency result in test [1] and in test [2] was “inactive” throughout.
For `COc1cc(NC(=O)CC(C)=O)c(OC)cc1Cl`, the Potency entry in test [1] and in test [2] was “inactive” each time.
Consider `CC(Cc1cccc(C(F)(F)F)c1)NCCOC(=O)c1ccccc1` (stereo not given), for which the Potency result in test [1] and in test [2] was “inactive” in each case.
Turning to `COCCCC/C(=N\OCCN)c1ccc(C(F)(F)F)cc1`, the Potency result in test [1] and in test [2] was “inactive” in each case.
For `OCCCO`, the Potency entry in test [1] and in test [2] was “inactive” throughout.
With `CCOc1cc(NC(C)=O)ccc1C(=O)OC`, the Potency result in test [1] and in test [2] was “inactive” throughout.
As to `NC(=O)c1c(Cl)cccc1Cl`, the Potency entry in test [1] and in test [2] was “inactive” each time.
Regarding `Cc1ccc(C(C)(C)O)cc1`, the Potency entry in test [1] and in test [2] was “inactive” throughout.
For `CCOC(=O)c1ccc(I)cc1`, the Potency entry in test [1] and in test [2] was “inactive” each time.
Consider `CC[C@@H](N)CO`, for which the Potency entry in test [1] and in test [2] was “inactive” in each case.
`COC(=O)[C@H]1[C@H]2C[C@@H]3c4[nH]c5cc(OC)ccc5c4CCN3C[C@H]2C[C@@H](OC(=O)/C=C/c2ccc(O)c(OC)c2)[C@@H]1OC`: the Potency entry in test [1] and in test [2] was “inactive” each time.
Take `CC1(C)CC(N)CC(C)(C)N1`: the Potency result in test [1] and in test [2] was “inactive” each time.
With `CCC(CC)C(C)CCOC(C)=O` (stereo not given), the Potency entry in test [1] and in test [2] was “inactive” each time.
In the case of `C=COCCCCO`, the Potency entry in test [1] and in test [2] was “inactive” each time.
`C=C1CC[C@H](O)CC1=C/C=C1\CCC[C@]2(C)[C@@H]([C@H](C)/C=C/[C@H](C)C(C)C)CC[C@@H]12`: the Potency result in test [1] and in test [2] was “inactive” each time.
As to `CCC(C)(C)C`, the Potency result in test [1] and in test [2] was “inactive” in each case.
On to `CCN1CCCC1CNC(=O)c1cc(S(=O)(=O)CC)c(N)cc1OC` (stereo not given), for which the Potency entry in test [1] and in test [2] was “inactive” in each case.
Take `Cc1cc(N)n(-c2ccccc2)n1`: the Potency entry in test [1] and in test [2] was “inactive” each time.
As for `CN(C)[C@@H](CCOc1cccc2ccccc12)c1ccccc1`, the Potency entry in test [1] and in test [2] was “inactive” in each case.
Consider `CCCCCCCCCCCCCCCC[N+](C)(C)CC`, for which the Potency in test [1] is 57.1 µM (active) and 26.6 µM (active); in test [2], 54.6 µM (active) and 26.6 µM (active).
As for `NCCNC(=O)c1ccc(Cl)cn1`, the Potency entry in test [1] and in test [2] was “inactive” each time.
Turning to `CC(=O)CCC1=C(C)CCCC1(C)C`, the Potency result in test [1] and in test [2] was “inactive” throughout.
`C=CC(C)(C)O`: the Potency entry in test [1] and in test [2] was “inactive” throughout.
On to `Cc1ncc(CO)c(CN)c1O`, for which the Potency entry in test [1] and in test [2] was “inactive” each time.
As for `C=C(C)CS(=O)(=O)O`, the Potency entry in test [1] and in test [2] was “inactive” throughout.
With `COc1ccccc1[N+](=O)[O-]`, the Potency result in test [1] and in test [2] was “inactive” in each case.
With `CCCCCCN`, the Potency entry in test [1] and in test [2] was “inactive” throughout.
`COc1cc(C=O)ccc1OC(=O)C(C)C`: the Potency result in test [1] and in test [2] was “inactive” each time.
With `CC(C)C(=O)Nc1cccc(C2CN3CCSC3=N2)c1` (stereo not given), the Potency entry in test [1] and in test [2] was “inactive” throughout.
For `CC(O)C1CCCCC1` (stereo not given), the Potency result in test [1] and in test [2] was “inactive” throughout.
On to `CN(C)Cc1ccccc1O`, for which the Potency entry in test [1] and in test [2] was “inactive” in each case.
With `C=CC(=O)OCCCC`, the Potency result in test [1] and in test [2] was “inactive” each time.
For the compound `CCC(Cc1ccccc1)(C(=O)c1ccc(N2CCOCC2)cc1)N(C)C` (stereo not given), the Potency result in test [1] and in test [2] was “inactive” throughout.
Consider `COC(=O)OC`, for which the Potency result in test [1] and in test [2] was “inactive” throughout.
With `CC(C)C(=O)OCc1cccc(OC(=O)[C@@H]2N3C(=O)[C@@H](NC(=O)Cc4ccccc4)[C@H]3SC2(C)C)c1`, the Potency result in test [1] and in test [2] was “inactive” in each case.
As to `O=S(=O)(O)CCS`, the Potency result in test [1] and in test [2] was “inactive” throughout.
In the case of `CCCC(=O)Nc1ccc(O)c(C(C)=O)c1`, the Potency entry in test [1] and in test [2] was “inactive” in each case.
Turning to `CCOC(=O)c1ccc(N(C)C)cc1`, the Potency result in test [1] and in test [2] was “inactive” each time.
Consider `CN1C(=O)CC(C)(c2ccccc2)C1=O` (stereo not given), for which the Potency entry in test [1] and in test [2] was “inactive” in each case.
Turning to `CC(C)(C)c1ccc(C(O)CCCN2CCC(C(O)(c3ccccc3)c3ccccc3)CC2)cc1` (stereo not given), the Potency result in test [1] and in test [2] was “inactive” in each case.
For `CC1(C)CCC[C@]2(C)[C@H]3CCO[C@]3(C)CC[C@@H]12`, the Potency result in test [1] and in test [2] was “inactive” in each case.
On to `CC1=C(/C=C/C(C)=C/C=C/C(C)=C\C=O)C(C)(C)CCC1`, for which the Potency entry in test [1] and in test [2] was “inactive” each time.
With `Brc1cc2ccccc2c2ccccc12`, the Potency result in test [1] and in test [2] was “inactive” in each case.
Turning to `CS(=O)(=O)c1ccc(Cl)cc1`, the Potency result in test [1] and in test [2] was “inactive” in each case.
`COCC(C)O` (stereo not given): the Potency entry in test [1] and in test [2] was “inactive” throughout.
Consider `Cn1c(=O)cc(Oc2ccc(F)cc2F)c2cnc(NCC(C)(C)O)nc21`, for which the Potency result in test [1] and in test [2] was “inactive” throughout.
Take `O=C(CO)[C@@H](O)[C@H](O)[C@@H](O)CO`: the Potency result in test [1] and in test [2] was “inactive” each time.
With `CNC(=O)C(c1ccccc1)c1ccccc1`, the Potency result in test [1] and in test [2] was “inactive” each time.
`Cc1cc(C)c(N)cc1C`: the Potency result in test [1] and in test [2] was “inactive” each time.
With `CCCCCCCCCOC(=O)c1ccc(O)cc1`, in test [1], the Potency is 47.9 µM (active). The Potency entry in test [2] is “inactive”.
As to `O=C1CCCCCCCCCCCCCCCO1`, the Potency entry in test [1] and in test [2] was “inactive” in each case.
On to `O=C(OOC(=O)c1ccccc1)c1ccccc1`, for which the Potency entry in test [1] and in test [2] was “inactive” in each case.
Regarding `S=C(S)NCCNC(=S)S`, the Potency result in test [1] and in test [2] was “inactive” each time.
For the compound `O=C1CCC(N2C(=O)c3ccccc3C2=O)C(=O)N1` (stereo not given), the Potency result in test [1] and in test [2] was “inactive” throughout.
Consider `CCCCCCCCCCCC(=O)OCC`, for which the Potency entry in test [1] and in test [2] was “inactive” each time.
As to `C[Si](C)(C)Cl`, the Potency result in test [1] and in test [2] was “inactive” in each case.
Consider `COC(=O)c1ccc(O)cc1`, for which the Potency result in test [1] and in test [2] was “inactive” in each case.
